± gives the standard deviation of the averaged measurements. Targets with the largest changes are over-represented here; the source holds about 5,400 in all.
Target: T1, UniProt Q8TD55|Q8TD55-2
T1 sequence (whole entry): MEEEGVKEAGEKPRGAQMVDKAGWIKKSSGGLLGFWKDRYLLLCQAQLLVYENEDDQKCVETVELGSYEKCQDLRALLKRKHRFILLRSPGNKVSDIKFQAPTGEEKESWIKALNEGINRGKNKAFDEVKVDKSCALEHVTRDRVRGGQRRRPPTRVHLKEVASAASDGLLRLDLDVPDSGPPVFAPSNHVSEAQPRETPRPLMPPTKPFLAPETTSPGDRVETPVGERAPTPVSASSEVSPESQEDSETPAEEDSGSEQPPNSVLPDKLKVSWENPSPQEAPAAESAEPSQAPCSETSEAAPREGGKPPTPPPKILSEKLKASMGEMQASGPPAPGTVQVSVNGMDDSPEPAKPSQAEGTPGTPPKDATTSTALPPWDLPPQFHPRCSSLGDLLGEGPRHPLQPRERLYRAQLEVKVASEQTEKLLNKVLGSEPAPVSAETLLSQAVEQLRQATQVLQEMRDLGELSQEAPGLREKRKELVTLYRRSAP
Experiment: NP40-soluble protein abundance relative to vehicle (solubility fold change) (ratio); higher = more soluble protein in presence of GTP
Protocol: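 Solubility proteome profiling in Jurkat crude lysate. Lysate was treated with Mg-GTP (0.1-10 mM) for 10 min at room temperature and 3 min at 37 °C, then solubilised with 0.8% NP40 and benzonase, followed by ultracentrifugation. Proteins were quantified by TMT10 LC-MS/MS; the value is the NP40-soluble abundance relative to the NP40-processed vehicle, from 3 independent experiments.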

In the case of Nc1nc2c(ncn2[C@@H]2O[C@H](COP(=O)(O)OP(=O)(O)OP(=O)(O)O)[C@@H](O)[C@H]2O)c(=O)[nH]1 [guanosine triphosphate], the NP40-soluble protein abundance (concentration: 0.1mM) is reported as 1.07 ± 0.12, the NP40-soluble protein abundance (concentration: 0.5mM) is reported as 0.933 ± 0.0094 and the NP40-soluble protein abundance (concentration: 1mM) is reported as 1.12 ± 0.072. It also gave an NP40-soluble protein abundance (concentration: 2mM) of 0.933 ± 0.018, an NP40-soluble protein abundance (concentration: 4mM) of 0.96 ± 0.072 and an NP40-soluble protein abundance (concentration: 6mM) of 0.918 ± 0.046. It also gave an NP40-soluble protein abundance (concentration: 8mM) of 0.943 ± 0.13 and an NP40-soluble protein abundance (concentration: 10mM) of 1.03 ± 0.097.
